Records with an inconclusive call do not appear. The source made the active and inactive calls. The calls were made as follows, unless noted: active = hit-call score of the fitted dose curve at least 0.9, where 1 is the maximum; inconclusive = response in the unintended direction; inactive = score below 0.9.
Key:
[1] = biological target: Estrogen receptor beta (Homo sapiens) (UniProt Q92731); assay: OT_ER_ERbERb_1440: Odyssey Thera (OT) 24-hour HEK293T Protein-Complementation Assay for Estrogen Receptor-beta/-beta Homodimer (AID 2283380);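 also: fluorescence gain from ER beta LBD homodimer complementation read by laser scanning cytometry; scored as signal increase over DMSO baseline for both agonists and antagonists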
In short: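 Fluorescence increase, nuclear for agonists or whole-cell for antagonists, relative to DMSO vehicle, quantified by laser scanning cytometer after fixation and Draq5 staining. Readout from 24 h treatment of HEK293T cells carrying complementation-paired ER beta LBD (aa 310-547).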

[2] = biological target: Estrogen receptor (Homo sapiens) (UniProt P03372); assay: OT_ERa_GFPERaERE_0480: Odyssey Thera (OT) 8-hour HeLa Transcription Induction Assay for Estrogen Receptor (AID 2283381; active = hit-call score of the fitted dose curve at least 0.9, where 1 is the maximum; inactive = score below 0.9)
In short: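 HeLa cells expressing GFP reporter under estrogen response element, imaged 8 h after dosing. GFP induction quantified by high-content fluorescence microscopy image analysis; gain of signal fitted versus DMSO.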

[3] = biological target: Estrogen receptor (Homo sapiens) (UniProt P03372); assay: OT_ERa_GFPERaERE_0120: Odyssey Thera (OT) 2-hour HeLa Transcription Induction Assay for Estrogen Receptor (AID 2283382)
In short: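 HeLa cells were dosed for 2 h, then GFP reporter induction was quantified by fluorescence microscopy with high-content image analysis. Gain of signal fitted against DMSO baseline.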

[4] = biological target: Bile acid receptor (Homo sapiens) (UniProt Q96RI1); assay: OT_FXR_FXRSRC1_0480: Odyssey Thera (OT) 8-hour HEK293T Protein-Complementation Assay for Farnesoid X receptor/SRC-1 Co-activator (AID 2283383)
In short: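 HEK293T protein-fragment complementation assay: FXR and SRC-1 coactivator are fused to reporter fragments, and their interaction restores a fluorescent reporter. Readout was taken 8 h after dosing, with gain of signal fit relative to DMSO.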

[5] = biological target: Bile acid receptor (Homo sapiens) (UniProt Q96RI1); assay: OT_FXR_FXRSRC1_1440: Odyssey Thera (OT) 24-hour HEK293T Protein-Complementation Assay for Farnesoid X receptor/SRC-1 Co-activator (AID 2283384)
In short: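 HEK293T cells, 24 h after chemical dosing. FXR–SRC-1 coactivator interaction read as fluorescence from protein-fragment complementation of a split reporter. Gain of signal fitted against DMSO baseline.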

[6] = biological target: Retinoic acid receptor RXR-alpha (Homo sapiens) (UniProt P19793); assay: OT_NURR1_NURR1RXRa_0480: Odyssey Thera (OT) 8-hour HEK293T Protein Complementation Assay for Nurr1/retinoid X receptor (RXR) (AID 2283385)
In short: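 HEK293T cells expressing Nurr1 and RXRα fused to reporter fragments (protein-fragment complementation); fluorescence measured 8 h after dosing. Gain of signal fitted relative to DMSO.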

[7] = biological target: Retinoic acid receptor RXR-alpha (Homo sapiens) (UniProt P19793); assay: OT_NURR1_NURR1RXRa_1440: Odyssey Thera (OT) 24-hour HEK293T Protein Complementation Assay for Nurr1/retinoid X receptor (RXR) (AID 2283386)
In short: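 HEK293T protein-fragment complementation of Nurr1 and RXRα fused to reporter fragments; compounds 24 h. Fluorescence gain from reconstituted reporter fitted versus DMSO.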

[8] = biological target: Peroxisome proliferator-activated receptor gamma (Homo sapiens) (UniProt P37231); assay: OT_PPARg_PPARgSRC1_0480: Odyssey Thera (OT) 8-hour Protein-Complementation Assay for Peroxisome Proliferator-activated Receptor Gamma / SRC-1 Co-activator (AID 2283387);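 also: nuclear to cytoplasmic split Venus YFP fluorescence ratio reporting PPARg SRC-1 interaction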
In short: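 Protein-fragment complementation in HEK293T: Venus YFP halves (residues 1-158, 159-239, mutated to IFP1/IFP2) fused to PPARg/SRC-1. 8 h exposure; N/C ratio at 488 nm; DMSO negative control.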

[9] = biological target: Agonist Androgen Response Element (ARE), AR (gene 367) (UniProt P10275); assay: OT_AR_ARELUC_AG_1440: Odyssey Thera (OT) 24-hour CHO-K1 Luciferase Assay for Agonist Androgen Response Element (ARE) (AID 2283379)
In short: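 Agonist mode, 24 h exposure in CHO-K1 ARE-luciferase cells; values reflect luminescence induction over vehicle.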

Chain of Bile acid receptor (Homo sapiens) (Q96RI1 whole entry, looked up, the tested form may be a part): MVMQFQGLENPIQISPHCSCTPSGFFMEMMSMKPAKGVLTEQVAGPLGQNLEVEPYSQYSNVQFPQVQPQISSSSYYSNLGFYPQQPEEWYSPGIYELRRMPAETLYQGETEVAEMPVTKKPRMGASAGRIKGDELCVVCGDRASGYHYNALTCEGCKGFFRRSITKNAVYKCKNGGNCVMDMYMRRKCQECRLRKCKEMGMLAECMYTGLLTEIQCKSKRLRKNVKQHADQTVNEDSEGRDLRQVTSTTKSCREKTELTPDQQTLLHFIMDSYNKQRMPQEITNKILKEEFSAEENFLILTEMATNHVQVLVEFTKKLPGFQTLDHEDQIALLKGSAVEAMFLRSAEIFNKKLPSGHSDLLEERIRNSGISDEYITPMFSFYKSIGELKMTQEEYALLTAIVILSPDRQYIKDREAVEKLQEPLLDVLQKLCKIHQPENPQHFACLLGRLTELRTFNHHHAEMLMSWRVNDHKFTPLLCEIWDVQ
Chain of Estrogen receptor (Homo sapiens) (P03372 whole entry, looked up): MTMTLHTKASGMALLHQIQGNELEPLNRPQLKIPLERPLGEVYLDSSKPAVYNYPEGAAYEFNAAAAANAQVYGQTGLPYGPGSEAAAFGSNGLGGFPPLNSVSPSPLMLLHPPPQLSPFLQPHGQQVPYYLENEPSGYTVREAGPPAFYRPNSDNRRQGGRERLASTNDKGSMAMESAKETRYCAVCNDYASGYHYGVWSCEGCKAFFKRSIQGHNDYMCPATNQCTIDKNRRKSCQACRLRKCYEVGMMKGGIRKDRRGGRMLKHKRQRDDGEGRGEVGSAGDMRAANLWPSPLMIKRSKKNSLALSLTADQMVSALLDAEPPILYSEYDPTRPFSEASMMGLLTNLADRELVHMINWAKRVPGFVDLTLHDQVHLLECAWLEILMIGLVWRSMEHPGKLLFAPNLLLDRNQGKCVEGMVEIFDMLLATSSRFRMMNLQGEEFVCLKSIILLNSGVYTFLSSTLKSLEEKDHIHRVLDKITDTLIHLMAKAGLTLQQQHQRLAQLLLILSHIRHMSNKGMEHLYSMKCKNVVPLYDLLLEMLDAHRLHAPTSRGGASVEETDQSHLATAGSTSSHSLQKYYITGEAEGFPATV
Chain of Peroxisome proliferator-activated receptor gamma (Homo sapiens) (P37231 whole entry, looked up, the tested form may be a part): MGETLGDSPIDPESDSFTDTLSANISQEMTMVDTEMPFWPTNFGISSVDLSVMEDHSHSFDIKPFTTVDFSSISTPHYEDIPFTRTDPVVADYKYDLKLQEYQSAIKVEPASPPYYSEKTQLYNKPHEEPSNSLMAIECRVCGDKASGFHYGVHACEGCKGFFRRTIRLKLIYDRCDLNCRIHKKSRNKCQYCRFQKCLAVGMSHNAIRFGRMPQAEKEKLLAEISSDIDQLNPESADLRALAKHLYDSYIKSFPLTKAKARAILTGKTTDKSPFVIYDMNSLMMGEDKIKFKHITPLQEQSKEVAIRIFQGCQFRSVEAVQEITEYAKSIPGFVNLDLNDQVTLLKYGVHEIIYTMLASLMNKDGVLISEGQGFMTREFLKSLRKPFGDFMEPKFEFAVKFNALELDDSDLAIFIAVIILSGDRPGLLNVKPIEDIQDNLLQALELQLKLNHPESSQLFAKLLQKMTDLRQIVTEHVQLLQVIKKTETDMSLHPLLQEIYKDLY
Chain of Retinoic acid receptor RXR-alpha (Homo sapiens) (P19793 whole entry, looked up, the tested form may be a part): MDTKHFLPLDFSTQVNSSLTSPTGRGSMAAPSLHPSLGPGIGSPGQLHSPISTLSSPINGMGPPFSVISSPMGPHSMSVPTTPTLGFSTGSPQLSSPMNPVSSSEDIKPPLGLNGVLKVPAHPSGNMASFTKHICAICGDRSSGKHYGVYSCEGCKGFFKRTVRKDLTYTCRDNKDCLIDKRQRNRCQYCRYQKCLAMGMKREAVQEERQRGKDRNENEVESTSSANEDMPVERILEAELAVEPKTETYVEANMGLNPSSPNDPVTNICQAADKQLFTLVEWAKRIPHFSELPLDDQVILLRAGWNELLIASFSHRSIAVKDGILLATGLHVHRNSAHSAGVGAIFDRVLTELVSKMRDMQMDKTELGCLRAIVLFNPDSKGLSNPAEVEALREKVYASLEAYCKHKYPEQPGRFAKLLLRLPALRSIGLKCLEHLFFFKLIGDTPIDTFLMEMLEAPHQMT
Chain of Estrogen receptor beta (Homo sapiens) (Q92731 whole entry, looked up, the tested form may be a part): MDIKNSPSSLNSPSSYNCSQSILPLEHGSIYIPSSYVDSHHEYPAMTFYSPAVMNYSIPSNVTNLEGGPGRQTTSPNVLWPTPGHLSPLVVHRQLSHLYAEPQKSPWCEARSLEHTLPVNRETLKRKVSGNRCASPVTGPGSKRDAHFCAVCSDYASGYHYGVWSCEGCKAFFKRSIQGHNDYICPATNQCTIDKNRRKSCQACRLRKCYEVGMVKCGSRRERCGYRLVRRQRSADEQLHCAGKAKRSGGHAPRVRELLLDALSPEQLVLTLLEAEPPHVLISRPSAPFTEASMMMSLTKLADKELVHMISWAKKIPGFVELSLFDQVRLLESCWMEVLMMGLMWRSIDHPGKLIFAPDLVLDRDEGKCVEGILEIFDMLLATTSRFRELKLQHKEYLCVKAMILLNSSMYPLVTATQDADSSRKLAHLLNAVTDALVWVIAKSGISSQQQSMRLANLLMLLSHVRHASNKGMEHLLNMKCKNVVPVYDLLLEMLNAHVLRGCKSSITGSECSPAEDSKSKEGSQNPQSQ
Chain of Agonist Androgen Response Element (ARE), AR (gene 367) (P10275 whole entry, looked up): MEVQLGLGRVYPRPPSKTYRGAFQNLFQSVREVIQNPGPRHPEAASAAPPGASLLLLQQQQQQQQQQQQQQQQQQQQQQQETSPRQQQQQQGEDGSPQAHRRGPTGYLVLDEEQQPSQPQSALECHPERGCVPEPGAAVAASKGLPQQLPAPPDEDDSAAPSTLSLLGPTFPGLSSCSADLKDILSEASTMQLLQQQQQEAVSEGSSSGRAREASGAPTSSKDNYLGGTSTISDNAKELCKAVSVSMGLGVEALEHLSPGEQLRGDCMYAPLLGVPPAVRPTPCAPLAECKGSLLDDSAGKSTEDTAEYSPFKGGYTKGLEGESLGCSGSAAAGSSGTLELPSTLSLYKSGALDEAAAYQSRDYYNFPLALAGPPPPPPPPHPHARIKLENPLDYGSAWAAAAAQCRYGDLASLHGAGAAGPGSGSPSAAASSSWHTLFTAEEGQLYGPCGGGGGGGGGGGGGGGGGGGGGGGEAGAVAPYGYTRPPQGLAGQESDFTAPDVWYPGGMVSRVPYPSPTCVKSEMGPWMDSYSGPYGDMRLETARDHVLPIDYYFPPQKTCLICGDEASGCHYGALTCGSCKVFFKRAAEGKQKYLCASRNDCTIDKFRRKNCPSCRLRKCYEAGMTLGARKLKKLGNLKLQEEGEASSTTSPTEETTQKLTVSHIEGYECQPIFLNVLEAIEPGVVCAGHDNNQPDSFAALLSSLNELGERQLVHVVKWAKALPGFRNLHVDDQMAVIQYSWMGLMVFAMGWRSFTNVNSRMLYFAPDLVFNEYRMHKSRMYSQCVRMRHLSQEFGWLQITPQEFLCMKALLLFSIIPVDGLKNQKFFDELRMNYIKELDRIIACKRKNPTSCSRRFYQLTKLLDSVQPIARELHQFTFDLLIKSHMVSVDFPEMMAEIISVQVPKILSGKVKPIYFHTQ

Compound: CC(C)(C)C1CCC(=O)CC1
- outcome [1]: inactive
- outcome [2]: inactive
- outcome [3]: inactive
- outcome [4]: inactive
- outcome [5]: inactive
- outcome [6]: inactive
- outcome [7]: inactive

Compound: C1CNCCN1
- outcome [1]: inactive
- outcome [2]: inactive
- outcome [3]: inactive
- outcome [8]: inactive

Compound: CC(=O)OC(C)c1ccccc1 (stereo unspecified)
- outcome [1]: inactive
- outcome [3]: inactive

Compound: CCCCNS(=O)(=O)c1ccccc1
- outcome [1]: inactive
- outcome [2]: inactive
- outcome [3]: inactive
- outcome [4]: inactive
- outcome [5]: inactive
- outcome [8]: inactive

Compound: O=C(Nc1ccccc1)c1cc(Cl)ccc1O
- AC50 [1]: 33.9 µM (active)
- outcome [2]: inactive
- outcome [3]: inactive
- outcome [4]: inactive
- AC50 [5]: 17.5 µM (active)
- outcome [6]: inactive
- AC50 [7]: 16.1 µM (active)

Compound: CCOC(=O)C1=NOC(c2ccccc2)(c2ccccc2)C1
- outcome [1]: inactive
- outcome [3]: inactive
- outcome [4]: inactive
- outcome [5]: inactive
- outcome [6]: inactive
- outcome [7]: inactive

Compound: CCCCC(=O)O
- outcome [1]: inactive
- outcome [2]: inactive
- outcome [3]: inactive
- outcome [4]: inactive
- outcome [8]: inactive

Compound: C=C[C@@]1(C)CC(=O)[C@]2(O)[C@@]3(C)[C@@H](O)CCC(C)(C)[C@@H]3[C@H](O)[C@H](OC(C)=O)[C@@]2(C)O1
- AC50 [1]: 27.4 µM (active)
- AC50 [2]: 89.1 µM (active)
- outcome [3]: inactive
- AC50 [6]: 0.183 µM (active)

Compound: CCCCCCCCCCCC(=O)N(C)CC(=O)O
- outcome [1]: inactive
- outcome [2]: inactive
- outcome [3]: inactive
- outcome [6]: inactive

Compound: CCCCC(CC)COC(=O)/C=C/c1ccc(OC)cc1 (stereo unspecified)
- outcome [9]: inactive
- outcome [3]: inactive
- outcome [6]: inactive

Compound: Cc1ccc([N+](=O)[O-])cc1N
- outcome [1]: inactive
- outcome [3]: inactive
- outcome [4]: inactive
- outcome [5]: inactive
- outcome [6]: inactive
- outcome [8]: inactive

Compound: CCCCCCCCCC[N+](C)(CCCCCCCCCC)CCC[Si](OC)(OC)OC
- outcome [1]: inactive
- AC50 [2]: 24.1 µM (active)
- AC50 [3]: 81.9 µM (active)
- AC50 [6]: 11.7 µM (active)
- outcome [8]: inactive

Compound: CCCCCCCCC(CO)CCCCCC (stereo unspecified)
- outcome [1]: inactive
- AC50 [3]: 17.7 µM (active)
- outcome [4]: inactive
- outcome [5]: inactive
- outcome [8]: inactive

Compound: CCCCc1ccc(Cl)cc1
- outcome [1]: inactive
- outcome [3]: inactive
- outcome [4]: inactive
- outcome [5]: inactive
- outcome [6]: inactive

Compound: CCCC=C(C=O)CC
- outcome [1]: inactive
- outcome [2]: inactive
- outcome [3]: inactive
- outcome [7]: inactive

Compound: CCOC(=O)c1ccccc1C
- AC50 [1]: 29.4 µM (active)
- outcome [3]: inactive
- outcome [4]: inactive
- outcome [6]: inactive
- outcome [8]: inactive

Compound: CC(C)c1cc(C(C)C)cc(C(C)C)c1
- outcome [1]: inactive
- outcome [2]: inactive
- outcome [3]: inactive
- outcome [8]: inactive

Compound: O=C(O)C1CCC(C(=O)O)CC1 (stereo unspecified)
- outcome [1]: inactive
- outcome [2]: inactive
- outcome [3]: inactive
- outcome [4]: inactive
- outcome [7]: inactive
- outcome [8]: inactive

Compound: CN(C)c1ccc2nc3ccc(=[N+](C)C)cc-3sc2c1
- AC50 [1]: 14.7 µM (active)
- AC50 [2]: 40.6 µM (active)
- AC50 [3]: 28.2 µM (active)
- AC50 [6]: 26.3 µM (active)

Compound: CC1=CCC2CC1C2(C)C (stereo unspecified)
- outcome [1]: inactive
- outcome [3]: inactive

Compound: Oc1ccccc1Cc1ccccc1O
- AC50 [1]: 11.8 µM (active)
- outcome [2]: inactive
- outcome [3]: inactive

Compound: CCCCOCCOC(=O)COc1ccc(Cl)cc1Cl
- outcome [1]: inactive
- outcome [2]: inactive
- outcome [3]: inactive
- outcome [6]: inactive
- outcome [8]: inactive

Compound: CCCCNC(=S)NCCCC
- outcome [1]: inactive
- outcome [2]: inactive
- outcome [3]: inactive
- outcome [4]: inactive
- outcome [5]: inactive
- outcome [6]: inactive
- outcome [7]: inactive
- outcome [8]: inactive

Compound: CCOC(=O)c1ccc(C)cc1
- outcome [1]: inactive
- outcome [2]: inactive
- outcome [3]: inactive
- outcome [6]: inactive

Compound: CCN1CN(CC)CN(CC)C1
- outcome [1]: inactive
- outcome [3]: inactive
- outcome [4]: inactive
- outcome [5]: inactive
- outcome [6]: inactive

Compound: O=S(=O)(O)c1ccc(N=Nc2c(O)ccc3ccccc23)cc1
- outcome [1]: inactive
- outcome [2]: inactive
- outcome [3]: inactive
- outcome [6]: inactive
- outcome [7]: inactive
- outcome [8]: inactive

Compound: CCCCCCOC(=O)CCCCC(=O)OCCCCCC
- outcome [1]: inactive
- outcome [3]: inactive
- outcome [4]: inactive
- outcome [5]: inactive

Compound: COC(=O)c1ccccc1C
- outcome [1]: inactive
- outcome [2]: inactive
- outcome [3]: inactive
- outcome [7]: inactive

Compound: CCCCC(CC)COS(=O)(=O)O (stereo unspecified)
- outcome [1]: inactive
- outcome [2]: inactive
- outcome [3]: inactive
- outcome [4]: inactive

Compound: Cc1cc(C)n(CO)n1
- outcome [3]: inactive
- outcome [4]: inactive
- outcome [5]: inactive
- outcome [8]: inactive

Compound: CCCCCCOc1ccc(N)cc1
- outcome [2]: inactive
- outcome [3]: inactive
- outcome [4]: inactive
- AC50 [5]: 14.3 µM (active)
- outcome [6]: inactive
- outcome [7]: inactive

Compound: O=C(Oc1ccccc1)c1ccccc1O
- outcome [2]: inactive
- outcome [3]: inactive
- outcome [6]: inactive

Compound: CCCCCC(=O)OCC
- outcome [1]: inactive
- outcome [3]: inactive
- outcome [5]: inactive
- outcome [7]: inactive
- outcome [8]: inactive

Compound: NC(=O)Nc1ccccc1
- outcome [1]: inactive
- outcome [3]: inactive
- outcome [6]: inactive
- outcome [7]: inactive

Compound: CCCCCCC=O
- outcome [3]: inactive

Compound: CC(=O)/C=C/C1C(C)=CCCC1(C)C (stereo unspecified)
- outcome [2]: inactive
- outcome [3]: inactive
- outcome [4]: inactive
- outcome [6]: inactive
- outcome [7]: inactive

Compound: CC(C)c1ccc(O)c(C(C)C)c1
- outcome [1]: inactive
- outcome [3]: inactive
- outcome [6]: inactive
- outcome [8]: inactive

Compound: C/C=C/C=C/CCCCCCCO
- outcome [3]: inactive
- outcome [4]: inactive
- outcome [6]: inactive
- outcome [8]: inactive

Compound: O=C(O)CC(C(=O)O)S(=O)(=O)O (stereo unspecified)
- outcome [2]: inactive
- outcome [3]: inactive
- outcome [6]: inactive
- outcome [7]: inactive
- outcome [8]: inactive

Compound: CC1=NN(c2ccc(S(=O)(=O)O)cc2)C(=O)C1N=Nc1ccccc1 (stereo unspecified)
- outcome [3]: inactive
- outcome [7]: inactive

Compound: CC(C)(C)N
- outcome [2]: inactive
- outcome [3]: inactive
- outcome [8]: inactive

Compound: CC12CCC(CC1)C(C)(C)O2
- outcome [2]: inactive
- outcome [3]: inactive
- outcome [4]: inactive
- outcome [5]: inactive
- outcome [8]: inactive

Compound: O=C(O)/C=C/c1ccccc1
- AC50 [2]: 23.4 µM (active)
- outcome [3]: inactive
- outcome [8]: inactive
